D2 ag-1 = human D2 receptor agonism in beta-arrestin assay | DiscoveRx PathHunter D2 beta-arrestin, luminescence, 90 min; 100% = 57 uM dopamine signal | activation, % (no concentration beside the values) | actives 0.084% (n = 360,000); in the data active = activation above about 40%; inconclusive = between about 15% and that limit
Target sequence (P14416 whole entry, looked up): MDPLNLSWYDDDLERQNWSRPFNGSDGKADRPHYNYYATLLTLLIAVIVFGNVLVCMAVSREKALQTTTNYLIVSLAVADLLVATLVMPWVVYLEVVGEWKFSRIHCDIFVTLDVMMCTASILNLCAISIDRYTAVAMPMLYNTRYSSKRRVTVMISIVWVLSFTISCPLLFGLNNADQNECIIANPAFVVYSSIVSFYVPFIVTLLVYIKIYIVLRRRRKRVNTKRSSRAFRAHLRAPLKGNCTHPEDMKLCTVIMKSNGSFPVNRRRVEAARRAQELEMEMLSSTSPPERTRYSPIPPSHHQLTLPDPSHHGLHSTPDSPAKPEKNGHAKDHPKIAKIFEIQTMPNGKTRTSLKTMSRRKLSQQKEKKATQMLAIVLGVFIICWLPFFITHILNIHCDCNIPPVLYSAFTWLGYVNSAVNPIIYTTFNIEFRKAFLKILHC
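DiscoveRx PathHunter D2 beta-arrestin cells (2,100/well) attached overnight, then compound-stimulated 90 min at 37 C in HBSS/10 mM HEPES/0.1% Tween-20 buffer; beta-galactosidase complementation read by luminescence after 1 h at ambient temperature. Dopamine 57 uM final (EC100) as control.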
D2 antag = antagonists of human D2 dopamine receptor | P14416 | HEK293 TREx D2 cells, calcium flux, dopamine EC80 | inhibition, % at 10 µM | actives 2% (n = 340,000); in the data active = inhibition above about 30%; inactive = below that, where a call was filed
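Dopamine at EC80 is the agonist stimulus; test compounds precede it by 180 s. Calcium flux read kinetically in a force-coupled, inducible HEK293 T-REx D2 cell line.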
D2 ag-2 = activates the human D2 dopamine receptor | AID 485358 | P14416 | actives 0.53% (n = 340,000) | activation, % at 2 µM | HEK293 T-REx D2 cells, calcium flux agonist mode;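 active = activation over 3 SD above normal in the single-dose calcium agonist read, cut at about 30% in these data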
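Calcium-flux readout, 1 cycle/sec over 180 s following compound pin transfer, in inducible HEK293 Trex D2 cells (force-coupled); dopamine controls included. Positive calcium responses during this window marked compounds as potential agonists.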
D2 PAM-1 = positively modulates the human D2 dopamine receptor allosterically; HEK293 T-REx D2, calcium flux, EC20 dopamine potentiation; potentiation, % at 10 µM; actives 0.34% (n = 340,000); AID 485347;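 active = potentiation over 3 SD above the plate norm, cut at about 30% in these data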
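Tetracycline-induced HEK293 T-REx cells force-coupled to calcium signalling expressed D2; compounds were pin-added after a 10 s baseline, read kinetically 180 s, then an EC20 dopamine challenge followed with a further 180 s calcium read.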
B2AR arrestin = agonists driving beta-arrestin recruitment to human beta2-adrenergic receptor; P07550; beta-arrestin recruitment to beta2AR, cell-based reporter; Potency, µM (top dose mostly 46.1 µM), actives largely listed as activators; actives 0.02% (n = 330,000); active = well fitted activation curve with a large enough effect; inconclusive = small, poorly fitted or top-dose-only effect; note: nearly all actives have a fitted effect of over 65% in size
D2 PAM-2 = human D2 receptor positive allosteric modulation; P14416; actives 0.23% (n = 360,000); DiscoveRx D2 beta-arrestin cells, luminescence, 90 min; 100% = 57 uM dopamine signal; potentiation, % (test concentration not listed); in the data active = potentiation above about 50%; inconclusive = mostly about 30% to 49%
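PathHunter beta-arrestin assay in DiscoveRx D2 cells. Compounds were added with an EC20 of dopamine (50 nM final) for 90 min at 37 deg C. Luminescence was read 1 h after detection reagent, with 57 uM dopamine as the EC100 control.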
Numbers stand for hits; i = inactive; ? = inconclusive; nt = no result given. Shown are actives, neighbours in structure and some others; about 2.4% of the full set was active somewhere.

SMILES	D2 ag-1	D2 antag	D2 ag-2	D2 PAM-1	B2AR arrestin	D2 PAM-2
CNCCCCOc1ccccc1-c1ccccc1	i	i	i	i	i	i
CCc1nnc(NC(=O)CSc2nnc(CNc3ccc(Cl)cc3)o2)s1	i	50	i	i	i	i
CCOC(=O)c1c(NC(=O)c2c(Br)cnn2C)c(C#N)nn1-c1ccccc1	i	i	i	i	i	i
Cc1cccc(NC(=O)CN2C(=O)N/C(=C\c3cccn3-c3cccc(C(=O)O)c3)C2=O)c1	i	nt	nt	i	i	i
COc1ccc(NC(=O)CN(C)C(=O)CN2C(=O)c3ccc([N+](=O)[O-])cc3C2=O)cc1	i	i	i	i	i	65.7
O=C(CCn1c(=O)sc2ccccc21)NCc1ccco1	i	42	i	i	i	i
Cc1ccc(/C=C/C(=O)Nc2nccs2)o1	i	i	i	i	i	53
OC1(c2ccc(Cl)cc2)CCN(Cc2cn[nH]c2-c2ccccc2)CC1	i	84.0	i	i	i	i
CC12C(=O)N(c3ccccc3C(=O)O)C(=O)C1C1C=CC2C1 (stereo not drawn)	i	36	i	i	i	i
COc1c(N2CCN(C(=S)NC3CC4CCC3C4)C(C)C2)c(F)cc2c(=O)c(C(=O)O)cn(C3CC3)c12 (stereo not drawn)	i	i	i	i	i	i
O=S(=O)(c1ccc(-c2csc(-c3cccnc3)n2)cc1)N1CCCC1	i	i	i	i	i	i
O=C(CN(C(=O)CNC(=O)c1cccs1)c1ccc(F)cc1)NC1CCCCC1	i	i	i	nt	i	i
Cc1ccccc1C(C(=O)NC1CCCC1)N(C(=O)CNC(=O)c1ccco1)c1cccnc1 (stereo not drawn)	nt	51	i	i	i	nt
COC(=O)c1cc(C(=O)N2CCN(c3cccc(Cl)c3)CC2)cc([N+](=O)[O-])c1	i	30.2	i	i	i	i
O=C(OCc1nc2ccccc2s1)c1ccc(Br)s1	i	32	i	i	i	i
O=c1nc(Nc2ccccc2)oc2ccccc12	i	i	i	i	i	i
COc1ccc(CC(C)N2CCN(c3cccc(C(F)(F)F)c3)CC2)cc1OC (stereo not drawn)	i	74.3	i	i	i	i
CCOC(=O)c1c(C)[nH]c(C)c1C(=O)COC(=O)c1ccc(S(=O)(=O)C(F)F)cc1	i	39	i	i	i	i
CN(CC(=O)Nc1cccc(F)c1)C(=O)CCSc1ccc(F)cc1	i	i	i	i	i	i
COC(=O)C1(C(F)(F)F)N=C(C(F)(F)F)Nc2ccc(Cl)cc21 (stereo not drawn)	i	nt	nt	nt	i	i
Cc1cc(C)cc(C(=O)OCC(=O)N2CCCCCC2)c1	i	42	i	i	i	i
CC(Oc1ccc(Br)cc1)C(=O)Nc1ccc(S(=O)(=O)Nc2nccs2)cc1 (stereo not drawn)	i	i	i	i	i	i
Cc1cc(C(=O)NNC(=O)c2ccc(Cl)cc2)c2ccccc2n1	i	i	i	i	i	i
Cc1cccc(NC(=S)NN2CCN(C)CC2)c1	i	i	i	i	i	i
CC(CCc1ccccc1)NC(=O)C(C)OC(=O)c1ccco1 (stereo not drawn)	i	i	i	i	i	i
SMILES	D2 ag-1	D2 antag	D2 ag-2	D2 PAM-1	B2AR arrestin	D2 PAM-2
COc1cccc(N2CCN(CC(=O)Nc3ccc(-n4cnnn4)cc3)CC2)c1	i	i	i	i	i	i
O=C(COC(=O)Cc1ccc(Br)cc1)NC1CCCCCC1	i	i	i	i	i	i
COCC(=O)Nc1c(C(=O)Nc2ccc(C)cc2)oc2ccccc12	nt	nt	i	i	nt	nt
NC(=O)CCN1CCN(CCOC2Cc3cc(Cl)ccc3Sc3ccccc32)CC1 (stereo not drawn)	i	94	i	i	i	i
Cc1ccc(S(=O)(=O)NCCSc2ncccn2)cc1	i	86	i	i	i	i
Cc1ccc2nc(NCCC(=O)O)nc(-c3ccccc3)c2c1	i	i	i	31	i	i
C=CCN1CCN(C(=O)c2cc3c(s2)CCC(CC)C3)CC1 (stereo not drawn)	i	46	i	i	i	i
CCOC(=O)N1CCN(C(=O)CNS(=O)(=O)c2c(C)cc(C)cc2C)CC1	i	i	i	i	i	i
COc1ccccc1C(=O)NCCCNC(=O)c1cccnc1	i	i	i	i	i	i
O=[N+]([O-])c1ccc(N2CCN(CCO)CC2)cc1NCc1ccco1	i	34.1	i	i	i	i
CC(=O)Nc1ccc(NC(=O)C2CC(=O)N(c3cccc(C)c3C)C2)cc1 (stereo not drawn)	i	i	i	i	i	i
Cn1c(Cn2c(=O)sc3ccccc32)nnc1SCC(=O)NCc1ccco1	i	i	i	i	i	i
CCCCOc1ccc2c(C)cc(=O)oc2c1OCCCC	i	43	i	i	i	i
CCN(C(=O)C1CCN(S(=O)(=O)c2ccc3c(c2)oc(=O)n3C)CC1)c1cccc(C)c1	i	38.9	i	i	i	i
COc1ccc(N(CC(=O)NCCSCc2ccc(C)cc2)S(=O)(=O)c2ccccc2)cc1	i	31	i	i	i	i
COc1ccc(CN2CCC(Cc3ccccc3)CC2)cc1OC	i	i	i	i	i	i
COc1ccc(OC)c(C(=O)NC(CC(N)=O)c2ccc(N3CCN(c4ccccn4)CC3)c([N+](=O)[O-])c2)c1 (stereo not drawn)	i	31.7	i	i	i	i
COc1ccc(NC(=O)CSC2=Nc3ccccc3N=C(c3ccc(F)cc3)C2)cc1OC	nt	nt	i	i	nt	nt
CCCS(=O)(=O)NC(=O)C1(C)CCN(C(=O)COc2ccc(Cl)cc2Cl)C1 (stereo not drawn)	i	nt	nt	nt	nt	60
COc1ccc(C)cc1S(=O)(=O)Nc1ccc(F)c(Cl)c1	i	32	i	i	i	i
CC1CCN(S(=O)(=O)c2ccc(NC(=O)CN3CCN(C)CC3)cc2)CC1	i	i	i	i	i	i
O=C(c1cccc(S(=O)(=O)NCc2ccccc2)c1)N1CCN(Cc2ccccc2)CC1	i	i	i	i	i	i
Cc1ccc(/C=N/NC(=O)CNC(=O)c2cccc([N+](=O)[O-])c2C)o1	i	i	i	38	i	i
CCn1cc(C(=O)OCc2ccc(F)cc2)c(=O)c2ccc(C)nc21	i	i	i	35	i	i
COc1ccc(Cn2c(=O)[nH]c3cc(C(=O)N4CCN(c5cc(Cl)ccc5C)CC4)ccc3c2=O)cc1	nt	nt	i	i	nt	nt
COc1ccc(NC(=O)C2CC(=O)N(c3cccc(C)c3C)C2)cc1 (stereo not drawn)	i	31	i	i	i	i
Cc1cc(C)c(C#N)c(N2CCN(Cc3ccc4c(c3)OCO4)CC2)n1	i	98	i	i	i	i

From PubChem BioAssay
